# Reference: the supplement of paper PMC9023506
# Counter-ions that a name gives are not always drawn.
# Tested on: Danio rerio larvae (5 dpf)
# Experiment: activity during first hour (no stimuli), difference vs DMSO (percentage points (treated minus DMSO)); higher = more of the behaviour than the DMSO vehicle control
# Conditions: 10 µM; exposure time: 3 h pre-incubation + 3 h imaging
# Procedure: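 5-dpf wild-type zebrafish larvae were imaged in 96-well plates. They were treated with 190 Tocris FDA-approved drugs at 10 µM (1 µl/ml DMSO) for 3 h before and 3 h during imaging at 28.5 °C, 48 larvae per drug. Automated image analysis gave % time moving and optomotor responses. Values are drug group mean minus DMSO vehicle mean (n=844), in percentage points, for 10 behaviours.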
row,Compound,activity during first hour
1,CCc1ccc(CCOc2ccc(CC3SC(=O)NC3=O)cc2)nc1 (stereo not given) [Pioglitazone hydrochloride],-5.36
2,COc1ccccc1Oc1c(NS(=O)(=O)c2ccc(C(C)(C)C)cc2)nc(-c2ncccn2)nc1OCCO [Bosentan],1.27
3,COc1cccc2c1C(=O)c1c(O)c3c(c(O)c1C2=O)C[C@@](O)(C(=O)CO)C[C@@H]3O[C@H]1C[C@H](N)[C@H](O)[C@H](C)O1 [Doxorubicin hydrochloride],-5.82
4,CC(=O)Oc1ccccc1C(=O)O [Aspirin],-0.0609
5,CC(C)c1nc(N(C)S(C)(=O)=O)nc(-c2ccc(F)cc2)c1/C=C/[C@@H](O)C[C@@H](O)CC(=O)O [Rosuvastatin calcium],3.37
6,COc1cc2nc(N3CCN(C(=O)C4COc5ccccc5O4)CC3)nc(N)c2cc1OC (stereo not given) [Doxazosin mesylate],-2.96
7,C#C[C@]1(O)CC[C@H]2[C@@H]3CCC4=CC(=O)CC[C@@H]4[C@H]3CC[C@@]21CC [Levonorgestrel],-8.15
8,CN1CCN2c3ncccc3Cc3ccccc3C2C1 (stereo not given) [Mirtazapine],11.7
9,CCOC(=O)[C@H](CCc1ccccc1)N[C@@H](C)C(=O)N1[C@H](C(=O)O)C[C@@H]2CCC[C@@H]21 [Ramipril],2.6
10,CC(=O)Oc1cc2c(s1)CCN(C(C(=O)C1CC1)c1ccccc1F)C2 (stereo not given) [Prasugrel],-1.24
11,CN1CCC[C@@H]1Cc1c[nH]c2ccc(CCS(=O)(=O)c3ccccc3)cc12 [Eletriptan hydrobromide],4.26
12,CC(C)N(CCCCOCC(=O)NS(C)(=O)=O)c1cnc(-c2ccccc2)c(-c2ccccc2)n1 [Selexipag],4.1
13,Nc1nc2c(ncn2COCCO)c(=O)[nH]1 [Acyclovir],-2
14,Cc1nc(Nc2ncc(C(=O)Nc3c(C)cccc3Cl)s2)cc(N2CCN(CCO)CC2)n1 [Dasatinib],-11.4
15,CCOC(=O)[C@H](CCc1ccccc1)N[C@H]1CCc2ccccc2N(CC(=O)O)C1=O [Benazepril hydrochloride],1.65
16,COCCCOc1cc(C[C@@H](C[C@H](N)[C@@H](O)C[C@H](C(=O)NCC(C)(C)C(N)=O)C(C)C)C(C)C)ccc1OC [Aliskiren hemifumarate],-4.92
17,NS(=O)(=O)Cc1noc2ccccc12 [Zonisamide],3.75
18,CC(=O)S[C@@H]1CC2=CC(=O)CC[C@]2(C)[C@H]2CC[C@@]3(C)[C@@H](CC[C@@]34CCC(=O)O4)[C@H]12 [Spironolactone],-0.165
19,CN(C)CC/C=C1/c2ccccc2COc2ccc(CC(=O)O)cc21 [Olopatadine hydrochloride],-0.591
20,NC(=O)c1ncn([C@@H]2O[C@H](CO)[C@@H](O)[C@H]2O)n1 [Ribavirin],1.58

row,Compound,activity during first hour
1,CCCCNc1cc(C(=O)O)cc(S(N)(=O)=O)c1Oc1ccccc1 [Bumetanide],3.74
2,COc1cc2nccc(Oc3ccc(NC(=O)C4(C(=O)Nc5ccc(F)cc5)CC4)cc3)c2cc1OC,20
3,CN/C(=N\CCSCc1nc[nH]c1C)NC#N [Cimetidine],3.11
4,CC(C)n1c(/C=C/C(O)CC(O)CC(=O)O)c(-c2ccc(F)cc2)c2ccccc21 (stereo not given) [Fluvastatin sodium],1.98
5,Cc1cccc(CN2CCN(C(c3ccccc3)c3ccc(Cl)cc3)CC2)c1 (stereo not given) [Meclizine dihydrochloride],29.1
6,O=C(O)c1cc(/N=N/c2ccc(S(=O)(=O)Nc3ccccn3)cc2)ccc1O [Sulfasalazine],13.5
7,CC(C)C(=O)Nc1ccc([N+](=O)[O-])c(C(F)(F)F)c1 [Flutamide],-9.59
8,CC(C)(C(=O)O)c1ccc(C(O)CCCN2CCC(C(O)(c3ccccc3)c3ccccc3)CC2)cc1 (stereo not given) [Fexofenadine hydrochloride],5.4
9,Clc1ccccc1C(c1ccccc1)(c1ccccc1)n1ccnc1 [Clotrimazole],-21.6
10,Nc1nc(Cl)nc2c1ncn2[C@@H]1O[C@H](CO)[C@@H](O)[C@@H]1F [Clofarabine],-3.77
11,Cc1ccc(O)c([C@H](CCN(C(C)C)C(C)C)c2ccccc2)c1 [Tolterodine L-tartrate],1.86
12,Brc1c(NC2=NCCN2)ccc2nccnc12,-17
13,Nc1cc(N2CCCCC2)nc(N)[n+]1[O-] [Minoxidil],2.82
14,CCOC(=O)c1ncn2c1CN(C)C(=O)c1cc(F)ccc1-2 [Flumazenil],2.88
15,CC(C)COCC(CN(Cc1ccccc1)c1ccccc1)N1CCCC1 (stereo not given) [Bepridil hydrochloride],0.257
16,C#CCN[C@@H]1CCc2ccccc21 [Rasagiline mesylate],4.92
17,CC(C)(C(=O)c1cccnc1)c1cccnc1 [Metyrapone],-5.92
18,Cc1cccc(C)c1OCC(C)N (stereo not given) [Mexiletine hydrochloride],4.51
19,COC(=O)C1=C(C)NC(C)=C(C(=O)OC(C)C)C1c1cccc2nonc12 (stereo not given) [Isradipine],0.0385
20,CCc1c2c(nc3ccc(OC(=O)N4CCC(N5CCCCC5)CC4)cc13)-c1cc3c(c(=O)n1C2)COC(=O)[C@]3(O)CC,-4.43
